High-throughput results from PubChem BioAssay.
The list is not random: actives were taken first. Their share in the collection is about 17%.
HT1080NT lethal: kills 2HG-producing HT-1080-NT fibrosarcoma cells; 360,000 compounds, 1.6% hits; HT-1080-NT fibrosarcoma viability, CellTiter-Glo ATP luminescence, 48 h; Potency, µM (highest dose often 46.1 µM), for inactives: at the top dose activity, negative = less viability, actives largely listed as cytotoxic;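 further: NT is the 2HG producing partner of a matched IDH1 knockdown line; 0% = DMSO-treated cells and -100% = media-only wells without cells; nearly all actives have a fitted effect of over 55% in size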
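Viability by CellTiter-Glo luminescence after 48 h compound exposure at 37C of HT-1080-NT cells (750/well, RPMI, 5% FBS). % activity scaled between DMSO wells and medium-only wells, then curve-fitted and categorized by curve class.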
DT40 TDP1 no CPT: qHTS for Inhibitors of human tyrosyl-DNA phosphodiesterase 1 (TDP1): qHTS in cells in absence of CPT; DT40 Tdp1-/- hTDP1 cells, no CPT, ATP luminescence, 48 h; Potency, µM (doses to about 46.2 µM), without a hit: at the top dose activity change, negative = growth inhibition, usual class: inhibitors; 420,000 compounds, 15% hits; further: on the % scale 0 is the no-effect control and ±100 the full control effect; nearly all actives have a fitted effect of over 55% in size
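No-CPT arm: Tdp1-/-;hTDP1 DT40 cells (400/well) plus compounds, incubated ≥48 hr at 37 °C. Readout CellTiter-Glo luminescence.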
DT40 TDP1 CPT: DT40-hTDP1 cell growth loss with CPT. chicken DT40 Tdp1-/-;hTDP1 cells + 20 nM CPT, ATP luminescence, 48 h. Potency, µM (top dose mostly 46.2 µM), for the others: top-dose activity change, negative = growth inhibition, most hits filed as inhibitors. 420,000 compounds, 12% hits; further: on the % scale 0 is the no-effect control and ±100 the full control effect; nearly all actives have a fitted effect of over 55% in size
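Cell growth measured by CellTiter-Glo luminescence after a minimum 48 h, 37 C compound exposure with 20 nM CPT in Tdp1-knockout DT40 cells stably expressing hTDP1, seeded 400/well; qHTS titration format.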
HT1080 IDH1KD tx: kills HT-1080 cells with IDH1 knockdown; HT-1080 IDH1 knockdown viability, ATP luminescence, 48 h; Potency, µM (series often up to 46.1 µM), inactives show at the top dose activity, negative = toxicity, usual class: cytotoxic; 360,000 compounds, 2% hits;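 further: 0% = DMSO wells and -100% = cell-free medium wells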
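Luminescent ATP read-out (CellTiter-Glo, 10 min at room temperature) after 48 h compound exposure at 37 °C gave viability of IDH1-knockdown HT-1080 cells. Activity was normalised to DMSO and cell-free wells, then fitted as concentration-response curves.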
HepG2 tox: HepG2 cytotoxicity, counter-screen for TGF-b inhibitors; Potency, µM (top dose mostly 46.1 µM), for the others: at the highest dose activity change, negative = cytotoxicity, usual class: cytotoxic; AID 588856; HepG2 CAGA-GFP viability, ATP luminescence, 18 h; 410,000 compounds, 0.76% hits
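CellTiter-Glo luminescence gave cytotoxicity after 18 hours at 37 degrees C. The cells were HepG2 CAGA-GFP in 1% FBS DMEM, stimulated with 500 pg/mL TGF-beta after compound addition. %Activity was normalised to no-cell wells (complete cell-killing) and DMSO (no toxicity), and curves were fitted and classified.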
TGFb inhibitor: inhibitors of TGF-b signaling; 410,000 compounds, 1.2% hits; Potency, µM (top dose mostly 46.1 µM), without a hit: top-dose activity, negative = inhibition, hits mostly inhibitors; HepG2 CAGA-GFP TGF-b/SMAD3 reporter, GFP fluorescence, 18 h; TGF-beta stimulated, 500 pg/mL final; further: on the % scale 0 is the no-effect control and ±100 the full control effect; nearly all actives have a fitted effect of over 65% in size
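Per well, imaged GFP fluorescence of HEPG2 CAGA-GFP cells gives the signal; cells get compound, then TGF-beta (500 pg/mL final), 18 h at 37 degrees C; %Activity versus -TGF-beta and +DMSO controls.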
* marks the source's active call; other numbers are inactive results; ? = inconclusive; . = not tested or not shown; [ ] = dose if it differs, or a comment. The call rests on the fitted dose curve; in most records, active means well fitted curve in the direction sought with a large enough effect; inconclusive means small, poorly fitted or top-dose-only effect, or another doubt; inactive means no such curve, though single readings can be large; an effect the other way counts as inactive or inconclusive. Potency means the concentration at half of the fitted maximal effect.

SMILES | HT1080NT lethal | DT40 TDP1 no CPT | DT40 TDP1 CPT | HT1080 IDH1KD tx | HepG2 tox | TGFb inhibitor
O=C(O)c1ccccc1C(=O)Nc1ccc(Br)c(C(F)(F)F)c1 | -2.8% | -1.4% | -4.8% | 3.1% | -9.2% | 0.3%
CCOc1ccc(-n2c(C)c(C(C)=O)c3cc(O)ccc32)cc1 | -13.7% | ? | ? | 0.4% | -15.8% | -10.5%
Cc1cc(Br)ccc1NC(=O)CN(C)C(=O)c1cccc(S(=O)(=O)N2CCN(C)CC2)c1 | 0.1% | ? | -29.5% | -2.0% | -1.7% | -8.0%
COc1ccc(C2C3=C(Nc4ncnn42)c2ccccc2CCC3)cc1 (stereo not drawn) | -5.5% | -25.1% | -0.4% | -2.0% | -1.9% | -30.8%
N[C@@H](Cn1cc(I)c(=O)n(Cc2ccc(C(=O)O)cc2)c1=O)C(=O)O | . | 2.1% | 2.1% | . | . | .
COc1cc(OC)cc(-c2c(-c3cccs3)c3cc(-c4ccn[nH]4)ccc3n2C)c1 | ? | 16.4µM* | ? | ? | -6.2% | 15.8µM*
COC(=O)C[C@H]1c2ccccc2S(=O)(=O)N1c1ccc(N(C)C)cc1 | . | 10µM* | ? | . | 5.5% | -2.0%
Cc1ccc(CN2C(=O)c3ccccc3Sc3ccc(C(=O)NC4CCCC4)cc32)cc1 | . | ? | ? | . | 7.4% | ?
COc1ccc(C(=O)N2CCN(c3nc(C4CC4)nc4sc(C)c(C)c34)CC2)cc1 | -8.2% | 20.6µM* | ? | -8.4% | -2.9% | ?
Cc1cccc(OCc2ccc(-c3nc(C#N)c(N4CCC(C(N)=O)CC4)o3)o2)c1 | . | ? | 16.4µM* | . | -40.6% | 0.4%
CC(C)(C)NC(=O)c1cc(-c2ccc3c(c2)OCO3)nc2ccccc12 | -5.9% | -27.2% | 4.6% | 6.0% | 0.0% | 13.6%
Oc1ccccc1-c1cc(C(F)(F)C(F)F)nc(-c2ccccc2)n1 | 4.3% | -28.7% | -12.2% | 3.0% | -3.6% | -3.6%
Cc1ccccc1Nc1nc(NCc2ccco2)c2ccccc2n1 | ? | 3.66µM* | 5.8µM* | 14.6µM* | -36.9% | ?
Cc1cc(C)n(-c2cc(N3CCN(S(=O)(=O)c4ccc(Cl)cc4)CC3)ccc2[N+](=O)[O-])n1 | 0.4% | 6.51µM* | 7.31µM* | 10.8% | -22.5% | ?
CC1(C)CC(NC(=O)COc2ccc3ccc(=O)oc3c2)CC(C)(C)N1 | -1.7% | 23.7% | -5.3% | 9.6% | 1.2% | -3.7%
O=C(CN1C(=O)NC2(CCCC2)C1=O)NCc1ccc(Cl)cc1 | -2.3% | 2.5% | 1.0% | -4.8% | 1.1% | 8.8%
N#Cc1nc(-c2ccc(COc3ccccc3)o2)oc1N1CCN(c2ccccc2)CC1 | . | -26.6% | -2.3% | . | -3.3% | 16.2%
COC(=O)[C@@]12CCCCN1[C@H](c1ccc(-c3cccc(Cl)c3)cc1)[C@@H]1C(=O)N(C)C(=O)[C@@H]12 | 19.8% | 13µM* | 20.6µM* | 20.0% | 3.8% | -13.4%
CCOC(=O)C1CCN(C(=O)COC(=O)c2ccc([N+](=O)[O-])o2)CC1 | 5.5% | -9.1% | ? | -2.5% | 12.6µM* | 17.8µM*
OC[C@@H]1CN(Cc2ccc(Cl)cc2)C[C@H](n2cnc3c(N4CCCC4)ncnc32)O1 | -6.0% | ? | ? | 15.9% | -28.8% | 3.7%
C=CCC1[C@H](C)[C@H]2[C@@H]3CC[C@@H](C3)[C@H]2CN1S(=O)(=O)c1ccc(C)cc1 (stereo partly drawn) | -19.8% | ? | 18.4µM* | ? | -20.9% | ?
O=S1(=O)C=CC(Sc2nc3ccccc3[nH]2)C1 (stereo not drawn) | 6.1% | 20.6µM* | 13µM* | 11.7% | 1.0% | -2.7%
O=C(Nc1ccc([N+](=O)[O-])cc1)c1cccc(S(=O)(=O)Nc2cccnc2)c1 | ? | 4.0% | -24.9% | -2.5% | -0.4% | 0.4%
O=C(Nc1ccccc1N1CCN(C(=O)c2ccccc2)CC1)c1cc2ccccc2o1 | 8.0% | 20.6µM* | ? | 4.5% | 0.4% | 18.1%
CCOC(=O)N1CCN(C(=O)/C=C/c2ccc([N+](=O)[O-])cc2)CC1 | 0.9% | -21.1% | -6.3% | -0.2% | -10.3% | -2.3%
SMILES | HT1080NT lethal | DT40 TDP1 no CPT | DT40 TDP1 CPT | HT1080 IDH1KD tx | HepG2 tox | TGFb inhibitor
COC(=O)c1ccc2c(c1)C(NC(C)=O)CCc1cc(OC)c(OC)c(OC)c1-2 (stereo not drawn) | 0.0065µM* | 0.0206µM* | 0.0184µM* | ? | -5.1% | ?
O=C(CNC(=S)NC(=O)c1cccc([N+](=O)[O-])c1)c1ccccc1 | -23.6% | -14.3% | -7.2% | ? | -37.2% | -14.8%
COc1ccccc1N1CCN(S(=O)(=O)c2c(C)[nH]c(=O)[nH]c2=O)CC1 | -6.3% | 5.3% | 11.0% | -0.6% | 13.9% | -15.9%
CNC(=O)c1c(NC(=O)c2ccc(S(=O)(=O)N3CCCCC3C)cc2)sc2c1CCC2 (stereo not drawn) | . | 14.6µM* | 13µM* | . | -11.8% | 7.5%
Cn1cc(CCC(=O)NCc2ccc(Cl)cc2)c2ccccc21 | 4.6% | ? | ? | -1.7% | 0.3% | 0.0%
COc1ccccc1Cn1cnc2cccnc21 | -0.9% | 6.6% | -20.0% | 3.7% | -27.7% | -10.8%
CCCCC[n+]1ccn(-c2nc3ccccc3nc2[N-]S(=O)(=O)c2ccc(C)cc2)c1 | 2.6% | -4.7% | -1.5% | 5.3% | -4.9% | 3.5%
O=C(CSc1nc2ccc(NC(=O)CSc3nnnn3-c3ccccc3)cc2s1)Nc1ccccc1 | ? | ? | 16.4µM* | ? | -63.8% | ?
Cc1ccccc1OCc1nc2ccccc2c(=O)n1/N=C/c1c[nH]c2ccccc12 | ? | -101.0% | -68.1% | ? | -33.2% | ?
O=C(CC12CC3CC(CC(C3)C1)C2)N/N=C\c1ccc[nH]1 | -8.4% | -15.5% | 6.5% | -4.3% | 20.6% | -5.2%
COc1ccc(Cn2c(C(=O)O)c(CNCc3ccc(C)o3)c3ccc(OC)cc32)cc1 | . | -97.3% | 23.1µM* | . | -31.3% | ?
NC(=S)Nc1nc2ccccc2s1 | -1.3% | 4.11µM* | 2.59µM* | 14.6µM* | 8.4% | ?
